Values joined by “and” are separate entries in the source; they are usually repeats but may differ in a detail not shown here. Equal entries are not always repeated. Results filed as inconclusive are left out. A structure can be active in one record and inactive in another. Active and inactive are the calls of the source. The calls were made as follows, unless noted: active = hit-call score of the fitted dose curve at least 0.9, where 1 is the maximum; inactive = score below 0.9.
Legend:
[1] = ACEA_ER_80hr: ACEA Biosciences xCELLigence Real-Time Cell Analysis on Estrogen Receptor Agonism for Proliferation (AID 2282667; active = hit-call score of the fitted dose curve at least 0.9, where 1 is the maximum); settings: T47D proliferation, impedance (xCELLigence), 80 h
Outline: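 T47D human breast cells were seeded on electrode plates, monitored overnight, then exposed continuously to compounds in eight-point 1:4 dilutions from 100 uM (max 0.5% DMSO). Impedance-based growth was read at 80 h, fitted upward relative to DMSO.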

[2] = APR_HepG2_CellLoss_1hr: Apredica 1-hour HepG2 Assay for Cell Loss (AID 2282668); settings: high-content imaging;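 also: curves fitted both ways against DMSO so gain or loss of cells counts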
Outline: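 Cell number comes from high-content imaging of Hoechst-labelled nuclei in fixed HepG2 cells. Cells were exposed for 1 h to ten concentrations from 0.39 to 200 uM in 0.5% DMSO. Gain or loss was fitted against DMSO controls.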

[3] = APR_HepG2_NuclearSize_1hr: Apredica 1-hour HepG2 Assay for Nuclear Size (AID 2282670); settings: high-content imaging, actives raise or lower the signal
Outline: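 Nuclear size measured by high-content imaging of Hoechst 33342 nuclear stain after formaldehyde fixation; human HepG2 line exposed 1 hr to compounds at 0.39–200 uM in 0.5% DMSO, with bidirectional curve fitting relative to DMSO.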

[4] = APR_HepG2_MitoticArrest_1hr: Apredica 1-hour HepG2 Assay for Mitotic Arrest (AID 2282672); settings: high-content imaging, actives raise or lower the signal
Outline: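 Ten-point concentration series (0.39 to 200 uM, duplicates, 0.5% v/v DMSO) applied to human HepG2 liver cells for 1 hr. High-content imaging of phospho-histone H3 and Hoechst-stained nuclei after fixation and permeabilization; DMSO-normalised bidirectional fit.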

[5] = APR_HepG2_P-H2AX_1hr: Apredica 1-hour HepG2 Assay for H2AX Phosphorylation (AID 2282673); settings: high-content imaging, actives raise or lower the signal
Outline: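 Phospho-H2A.x immunofluorescence (1:200, FITC secondary) plus Hoechst nuclear stain, quantified by high-content imaging in HepG2 after 1 hr compound exposure. Ten concentrations, 0.39 to 200 uM, in duplicate with 0.5% DMSO; fit both directions against DMSO.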

[6] = APR_HepG2_MitoMembPot_1hr: Apredica 1-hour HepG2 Assay for Mitochondrial Membrane Potential (AID 2282675); settings: imaging, actives raise or lower the signal
Outline: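 Mitochondrial membrane potential read as MitoTracker Red CMXRos intensity by automated imaging of fixed HepG2 cells. Dye at 250 nM for 30 min pre-fixation; compounds 0.39 to 200 uM for 1 hour, duplicate wells, 0.5% DMSO.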

[7] = APR_HepG2_NuclearSize_24hr: Apredica 24-hour HepG2 Assay for Nuclear Size (AID 2282907); settings: high-content imaging, actives raise or lower the signal
Outline: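 After fixation and permeabilization, 24-hr-treated HepG2 cells were stained with Hoechst 33342 and imaged on an ArrayScan (20x). Doses spanned 0.39–200 uM in duplicate. Nuclear diameter changes in either direction were fitted relative to 0.5% DMSO controls.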

[8] = APR_HepG2_CellLoss_24hr: Apredica 24-hour HepG2 Assay for Cell Loss (AID 2282908); settings: high-content imaging;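 as to AC50: fit in both directions so a hit may be cell loss or gain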
Outline: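 Duplicate wells received compound at ten concentrations (0.39–200 uM; final DMSO 0.5% v/v). After fixation with formaldehyde, nuclei stained with Hoechst 33342 were imaged at 20x. Loss or gain of cell count was fitted relative to DMSO controls.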

[9] = APR_HepG2_MicrotubuleCSK_24hr: Apredica 24-hour HepG2 Assay for Microtubule CSK Stabilty (AID 2282909); settings: HepG2 microtubule cytoskeleton imaging, actives raise or lower the signal
Outline: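 Microtubule stability is scored from tubulin immunofluorescence in fixed HepG2 cells imaged at 20x. Cells receive ten compound concentrations up to 200 uM for 24 h; taxol and DMSO serve as positive and negative controls.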

[10] = APR_HepG2_MitoMembPot_24hr: Apredica 24-hour HepG2 Assay for Mitochondrial Membrane Potential (AID 2282911); settings: imaging, actives raise or lower the signal
Outline: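 HepG2 human liver cells were exposed 24 hr to compounds at 0.39–200 uM (final DMSO 0.5% v/v) in duplicate. MitoTracker Red CMXRos (250 nM, 30 min) was loaded before formaldehyde fixation; fluorescence was imaged by ArrayScan HCS and fitted bidirectionally versus DMSO.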

[11] = APR_HepG2_MitoMass_24hr: Apredica 24-hour HepG2 Assay for Mitochondrial Mass (AID 2282912); settings: high-content imaging, actives raise or lower the signal
Outline: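 Readout: fluorescence of MitoTracker Red CMXRos (250 nM, added 30 min pre-fixation) in fixed HepG2 cells imaged by HCS. Exposure lasted 24 hr at 0.39–200 uM; increases and decreases were both fitted relative to DMSO.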

[12] = APR_HepG2_CellCycleArrest_72hr: Apredica 72-hour HepG2 Assay for Cell Cycle Arrest (AID 2282914); settings: high-content imaging, actives raise or lower the signal
Outline: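 HepG2 cells were exposed to compounds at 0.39–200 uM (0.5% v/v DMSO final, duplicates) for 72 hr, fixed in 3.7% formaldehyde, permeabilized and stained with Hoechst 33342. Nuclear DNA content was quantified by high-content imaging; gain or loss of signal was fitted bidirectionally against DMSO.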

[13] = APR_HepG2_CellLoss_72hr: Apredica 72-hour HepG2 Assay for Cell Loss (AID 2282915); settings: high-content imaging
Outline: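 HepG2 cells were exposed for 72 hr to compounds at 0.39–200 uM (ten concentrations, duplicate) in 0.5% v/v final DMSO. Nuclei were stained with Hoechst 33342 after 3.7% formaldehyde fixation, imaged at 20x, and counted; fits bidirectional versus DMSO.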

[14] = APR_HepG2_MitoMass_1hr: Apredica 1-hour HepG2 Assay for Mitochondrial Mass (AID 2282674); settings: high-content imaging, actives raise or lower the signal
Outline: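 Mitochondrial mass is taken from MitoTracker Red CMXRos (250 nM, 30 min, pre-fixation) fluorescence imaged at 20x in HepG2 cells. Exposure lasted 1 hr across ten concentrations, 0.39 to 200 uM, 0.5% DMSO; DMSO baseline, bidirectional fitting.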

[15] = APR_HepG2_p53Act_24hr: Apredica 24-hour HepG2 Assay for p53 Activation (AID 2282913); settings: high-content imaging, actives raise or lower the signal;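 also: p53 protein immunofluorescence averaged per cell in HepG2 with Hoechst nuclei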
Outline: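 HepG2 cells exposed 24 hr to compounds at 0.39–200 uM (10 concentrations, duplicate), final DMSO 0.5% v/v. After formaldehyde fixation and Triton permeabilization, p53 was immunolabeled (sheep anti-p53, Cy5 secondary) with Hoechst 33342 nuclear counterstain, then imaged by high-content fluorescence microscopy.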

[16] = APR_HepG2_MitoticArrest_24hr: Apredica 24-hour HepG2 Assay for Mitotic Arrest (AID 2282910); settings: high-content imaging, actives raise or lower the signal
Outline: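 Treatment lasted 24 hr in the human HepG2 line at 0.39–200 uM, solvent held at 0.5% DMSO. Fixed cells were stained with Hoechst 33342 and anti-phospho-histone H3, imaged at 20x, and analysed by gain- or loss-of-signal fitting against DMSO.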

[17] = APR_HepG2_CellCycleArrest_24hr: Apredica 24-hour HepG2 Assay for Cell Cycle Arrest (AID 2282905); settings: imaging, actives raise or lower the signal;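 also: cell cycle arrest scored as ratio of 2N to 4N nuclear DNA content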
Outline: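 Step one: dose HepG2 with test compounds, 0.39–200 uM, 0.5% DMSO, 24 hr. Step two: fix, permeabilize, stain nuclei with Hoechst 33342. Step three: image six fields per well at 20x, quantify DNA content, fit bidirectionally relative to DMSO.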

[18] = APR_HepG2_MicrotubuleCSK_1hr: Apredica 1-hour HepG2 Assay for Microtubule CSK Stabilty (AID 2282669); settings: HepG2 microtubule cytoskeleton imaging, actives raise or lower the signal
Outline: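 Alpha-tubulin immunofluorescence, imaged by automated high-content microscopy with Hoechst nuclear segmentation, measured cytoskeletal change after 1 h dosing of HepG2 at 0.39–200 uM in 0.5% DMSO. Activity fitted in both directions relative to DMSO.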

With CCCCN(CCC(=O)OCC)C(C)=O as the molecule, how does the outcome [1] read?
The outcome was “inactive”.

With O=C(O)C1(C(=O)Nc2ccc(Cl)cc2Cl)CC1 as the molecule, how does the outcome [2] read?
Its outcome is “inactive”.

What about the outcome [3] of the same molecule?
The outcome was “inactive”.

What about the outcome [4] of the same molecule?
The outcome was “inactive”.

What about the outcome [5] of the same molecule?
The outcome was “inactive”.

And the outcome [6]?
Its outcome is “inactive”.

And the outcome [7]?
The outcome was “inactive”.

What about the outcome [8] of the same molecule?
The outcome was “inactive”.

What about the outcome [9] of the same molecule?
The outcome was “inactive”.

And the outcome [10]?
The outcome was “inactive”.

What about the outcome [11] of the same molecule?
The outcome was “inactive”.

And the outcome [12]?
Its outcome is “inactive”.

What about the outcome [13] of the same molecule?
Its outcome is “inactive”.

Which results are given for N#CSCSc1nc2ccccc2s1?
outcome [2]: inactive; outcome [3]: inactive; outcome [4]: inactive; AC50 [5]: 27.5 µM (active); outcome [6]: inactive; outcome [7]: inactive; AC50 [8]: 42.9 µM (active); outcome [9]: inactive; outcome [10]: inactive; outcome [11]: inactive; outcome [12]: inactive; AC50 [13]: 10 µM (active)

With C=CCOC(Cn1ccnc1)c1ccc(Cl)cc1Cl (stereo not given) as the molecule, how does the outcome [2] read?
The outcome was “inactive”.

And the outcome [3]?
Its outcome is “inactive”.

What about the outcome [4] of the same molecule?
Its outcome is “inactive”.

And the outcome [5]?
The outcome was “inactive”.

And the outcome [14]?
Its outcome is “inactive”.

What about the outcome [6] of the same molecule?
Its outcome is “inactive”.

And the outcome [7]?
Its outcome is “inactive”.

What about the AC50 [8] of the same molecule?
Its AC50 is 55.8 µM (active).

What about the outcome [9] of the same molecule?
Its outcome is “inactive”.

What about the outcome [10] of the same molecule?
The outcome was “inactive”.

What about the outcome [11] of the same molecule?
The outcome was “inactive”.

What about the outcome [15] of the same molecule?
Its outcome is “inactive”.

And the outcome [12]?
The outcome was “inactive”.

What about the AC50 [13] of the same molecule?
Its AC50 is 78.2 µM (active).

With COC(=O)c1c(Cl)nn(C)c1S(=O)(=O)NC(=O)Nc1nc(OC)cc(OC)n1 as the molecule, how does the outcome [2] read?
The outcome was “inactive”.

And the outcome [3]?
Its outcome is “inactive”.

What about the outcome [4] of the same molecule?
Its outcome is “inactive”.

And the outcome [5]?
Its outcome is “inactive”.

What about the outcome [14] of the same molecule?
Its outcome is “inactive”.

And the outcome [6]?
The outcome was “inactive”.

What about the outcome [7] of the same molecule?
Its outcome is “inactive”.

And the outcome [8]?
Its outcome is “inactive”.

And the outcome [9]?
The outcome was “inactive”.

What about the outcome [16] of the same molecule?
The outcome was “inactive”.

What about the outcome [10] of the same molecule?
The outcome was “inactive”.

And the outcome [11]?
Its outcome is “inactive”.

And the outcome [15]?
The outcome was “inactive”.

What about the outcome [12] of the same molecule?
The outcome was “inactive”.

And the outcome [13]?
Its outcome is “inactive”.

What does the source list for COC(=O)c1ccccc1S(=O)(=O)NC(=O)Nc1nc(OC(F)F)cc(OC(F)F)n1?
outcome [2]: inactive; outcome [3]: inactive; outcome [4]: inactive; outcome [5]: inactive; outcome [6]: inactive; outcome [17]: inactive; outcome [7]: inactive; outcome [8]: inactive; outcome [9]: inactive; outcome [10]: inactive; outcome [11]: inactive; outcome [12]: inactive; outcome [13]: inactive

Which outcome [2] does the source give for S=C(S)NCCNC(=S)S.[Mn+2].[S-]C([S-])=NCCN=C([S-])[S-].[Zn+2] here?
The outcome was “inactive”.

What about the outcome [18] of the same molecule?
Its outcome is “inactive”.

And the outcome [3]?
The outcome was “inactive”.

And the outcome [4]?
The outcome was “inactive”.

And the outcome [5]?
The outcome was “inactive”.

What about the outcome [6] of the same molecule?
Its outcome is “inactive”.

What about the outcome [7] of the same molecule?
The outcome was “inactive”.

And the AC50 [8]?
The AC50 was 50.1 µM (active) [middle of 4 runs].

And the outcome [8]?
Its outcome is “inactive”.

What about the outcome [9] of the same molecule?
Its outcome is “inactive”.

And the outcome [10]?
The outcome was “inactive”.

What about the outcome [11] of the same molecule?
The outcome was “inactive”.

What about the AC50 [12] of the same molecule?
The AC50 was 53.5 µM (active) and 51.5 µM (active).

And the outcome [12]?
Its outcome is “inactive”.

What about the AC50 [13] of the same molecule?
The AC50 was 46.5 µM (active) [middle of 5 runs].

And the outcome [13]?
Its outcome is “inactive”.

Which outcome [2] does the source give for CCOC(=O)COc1cc(-n2ncc(C(F)(F)F)c(C)c2=O)c(F)cc1Cl here?
Its outcome is “inactive”.

What about the outcome [3] of the same molecule?
Its outcome is “inactive”.

And the outcome [4]?
The outcome was “inactive”.

What about the outcome [5] of the same molecule?
The outcome was “inactive”.

And the outcome [6]?
The outcome was “inactive”.

And the outcome [7]?
Its outcome is “inactive”.

What about the outcome [8] of the same molecule?
Its outcome is “inactive”.

And the outcome [9]?
The outcome was “inactive”.

What about the outcome [10] of the same molecule?
The outcome was “inactive”.

What about the outcome [11] of the same molecule?
Its outcome is “inactive”.

What about the outcome [12] of the same molecule?
The outcome was “inactive”.

What about the outcome [13] of the same molecule?
The outcome was “inactive”.
